# Screens deposited in PubChem by National Center for Advancing Translational Sciences (NCATS).
# Cycloheximide cs – counter-screen hit for Shiga toxin inhibitors, cycloheximide | cell reporter, cycloheximide protein synthesis inhibition counterscreen | 12% of 300,000 active | max response, %; in the data active = max response mostly above about 13%, no sharp cut-off; inactive = mostly below about 14%; also: read at 38.3 µM for the half of the compounds with a filed dose; 0% is about no effect
# Pf growth 48h – P. falciparum growth inhibition at 48 hours (one generation) | P. falciparum luciferase growth in erythrocytes, 48 h | Potency, µM (doses to about 28.7 µM), inactives show at the top dose activity change, negative = inhibition, actives largely listed as inhibitors | 5.9% of 310,000 active; active = well fitted inhibition curve with a large enough effect; inconclusive = small, poorly fitted or top-dose-only effect, or another doubt; inactive = no such curve, though single readings can be large or run the other way; also: potency is read from the fitted curve at half-maximal effect; % is scaled to controls: 0 for no effect and ±100 for the full control effect
#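 Firefly luciferase activity from engineered P. falciparum reports growth; inhibitors lower the luminescent signal. Cultures contained 2% hematocrit erythrocytes at 0.1% final parasitemia.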
# NS1 inh – blocks influenza NS1 protein function; AID 2326; 0.4% of 270,000 active; Potency, µM (highest dose often 46.1 µM), inactives show at the highest dose activity, positive = more growth; also: potency is read from the fitted curve at half-maximal effect; actives are rising curves; nearly all actives have a fitted effect of over 50% in size
#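 Compounds were scored for reversing the slow growth caused by influenza A NS1 in S. cerevisiae, measured by optical density at 600 nm. Assay medium contained 2% galactose at pH 6.0; NS1-free yeast of the same strain were the positive control.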
# Shiga inhibitor – Shiga toxin inhibition; Vero cells, Shiga toxin protein synthesis inhibition reporter; inhibition, % at 38.7 µM; 9.2% of 290,000 active; in the data active = inhibition mostly above about 28%, no sharp cut-off; inactive = mostly below about 43%; also: 0% is about no effect
# Pf growth 96h – inhibits malaria parasite growth, 96 h; P. falciparum luciferase reporter growth, 96 h; Potency, µM (top dose mostly 28.7 µM), without a hit: at the top dose activity change, negative = inhibition, most hits filed as inhibitors; 6.9% of 320,000 active; active = well fitted inhibition curve with a large enough effect; inconclusive = small, poorly fitted or top-dose-only effect, or another doubt; inactive = no such curve, though single readings can be large or run the other way; also: potency is read from the fitted curve at half-maximal effect; % is scaled to controls: 0 for no effect and ±100 for the full control effect
#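 P. falciparum expressing integrated firefly luciferase grown in erythrocytes (2% hematocrit, 0.05% parasitemia final) with compounds for 96 hours at 37 C, 5% CO2. Growth inhibition read as loss of luminescence after adding luciferase detection reagent.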
# SARS PLP yeast – blocks SARS-CoV papain-like protease in a yeast assay; Potency, µM (doses to about 32.9 µM), for inactives: top-dose activity, positive = growth rescue, most hits filed as activators; S. cerevisiae expressing SARS-CoV PLpro, growth rescue; 0.19% of 330,000 active; also: potency is read from the fitted curve at half-maximal effect; 0% is about no effect; nearly all actives have a fitted effect of over 55% in size
# Numbers without * were called inactive; ? = inconclusive; / = no result given. Rows were chosen to be rich in hits. Some 21% of all compounds tested hit in one or more screens of this group. Unless noted, calls follow the shape of the full dose curve.
SMILES,Cycloheximide cs,Pf growth 48h,NS1 inh,Shiga inhibitor,Pf growth 96h,SARS PLP yeast
Cc1ccc(CNC(=O)Cn2cnc3c(OCc4ccccc4)ncnc32)o1,/,/,/,/,/,-4.2%
CCOc1ccc(NC(=O)CSc2ncn[nH]2)cc1,18.1*,24.2%,15.9%,11.2,11.7µM*,-9.2%
COc1ccccc1NS(=O)(=O)c1ccc(C(=O)N2CCN(c3ccccc3)CC2)cc1,/,?,/,/,?,-2.5%
Cc1cc(C(=O)NCCc2ccc(Cl)cc2)no1,13.3,6.57µM*,-1.8%,24.2,-18.7%,-0.3%
CS(=O)(=O)c1ccc(NCCc2ccc(S(N)(=O)=O)cc2)c([N+](=O)[O-])c1,5.0,-16.0%,6.9%,-11.2,-2.6%,2.0%
CC1SC(c2ccccc2)N(CC(O)c2ccc([N+](=O)[O-])cc2)C1=O (stereo not given),-5.9,11.7µM*,/,22.3,75.0%,0.4%
CSc1nnc(C)c(=O)n1COC(=O)/C=C/c1ccccc1,0.6,2.0%,/,-2.8,?,0.3%
CNC(=O)c1cc(C)c(-c2ccccc2)s1,45.7*,?,-58.7%,34.6,/,-36.6%
Clc1ccc(/C=N/Nc2nn[nH]n2)cc1,-2.9,?,-3.4%,-2.9,-10.7%,-3.7%
C[C@@H](OC(=O)c1[nH]cnc1C(=O)NCc1ccc(CNC(=O)OC(C)(C)C)cc1)c1ccccc1,/,/,/,/,/,0.2%
CCOC(=O)c1cnc(-n2nc(C)cc2C)nc1N(CC)CC,7.2,11.7µM*,-97.9%,13.9,/,-7.7%
Cc1ccc(C2=NOC3(CC(=O)N(c4ccc(C)cc4)C3=O)C2)cc1 (stereo not given),6.2,49.6%,2.7%,33.2,72.7%,1.6%
CC(C)CCOC(=O)/C(=C/c1ccco1)NC(=O)/C=C/c1ccccc1,19.8*,?,3.7%,51.2,4.15µM*,-13.7%
O=C(COC(=O)Cc1ccc(Br)cc1)NCc1ccc(F)cc1,-1.2,7.5%,-0.4%,-7.6,7.2%,-0.2%
O=C(OCc1cccc(C(F)(F)F)c1)c1cc([N+](=O)[O-])ccc1N1CCOCC1,/,?,/,/,?,-3.3%
Cc1ccccc1Cn1c(-c2cncs2)nc2ccccc21,7.7,1.47µM*,-83.5%,38.9,14.3%,-6.1%
COc1ccc(CN(C(=O)c2ccccc2Br)C2CCS(=O)(=O)C2)cc1 (stereo not given),-3.6,9.8%,-5.8%,-7.4,9.0%,-5.9%
Cc1c(C=O)c2ccccc2n1CC(=O)NC(C)c1ccccc1 (stereo not given),-2.9,?,3.0%,-4.8,?,0.8%
O=C(N/N=C1\CC(c2ccccc2)Oc2ccccc21)c1ccc(O)cc1 (stereo not given),40.5*,?,-27.5%,118.2*,?,-2.0%
c1ccc2c(c1)C(=Nn1cnnc1)c1ccccc1-2,-1.0,2.8%,-36.0%,20.1,11.7µM*,-0.3%
CCOC(=O)Cn1nnnc1C(CC)N(Cc1cccs1)Cc1cc2cc(C)ccc2[nH]c1=O (stereo not given),-3.3,/,-7.8%,-9.9,37.2%,5.5%
O=C(Nc1ccc(Cl)c(S(=O)(=O)Nc2ccccc2Cl)c1)c1cccs1,-3.8,-0.5%,15.9%,-7.1,-6.9%,-63.9%
Cn1ncc(Br)c1C(=O)Nc1ccc(Cl)cn1,2.0,26.1%,-0.5%,-4.0,25.2%,1.7%
O=C(NCc1cccs1)c1nn2cccnc2c1Cl,21.5*,?,-28.3%,56.1,/,-1.7%
CCOC(=O)C(=CNc1cc(OC)ccc1-n1cccc1)C(=O)OCC,-2.8,-25.2%,1.3%,-5.4,?,0.9%
